According to PubChem BioAssay (NCI):
About 79,000 compounds went through this panel and 15% of them were active in at least one assay; those are over-represented in the sample as a whole. A number with no mark means an inactive call. Calls of active or inactive are those of the source. Rule as the data show it: active = growth inhibition above about 70%; inactive = the rest.

What was measured:
[1] = NCI Yeast Anticancer Drug Screen. Data for the rad52 strain (AID 147);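 also: 0% = growth of vehicle-treated control cultures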; details: S. cerevisiae rad52 mutant growth inhibition, hits give high values
Procedure, shortened: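 Growth of repair-deficient yeast cells was compared between compound-treated and vehicle-treated cultures to give percent inhibition.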

[2] = NCI Yeast Anticancer Drug Screen. Data for the wt1 strain (AID 149);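 also: 0% = growth of vehicle-treated wt1 cultures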; details: S. cerevisiae wt1 strain (SPY 50644) growth inhibition, hits give high values
Procedure, shortened: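 Using yeast strain wt1, compound-induced growth inhibition was determined against vehicle-treated cultures.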

[3] = NCI Yeast Anticancer Drug Screen. Data for the rad50EPP+ strain (AID 151);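 also: 0% = growth of vehicle-treated control cultures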; details: S. cerevisiae rad50 mutant strain, hits give high values
Procedure, shortened: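 Measured: growth inhibition of rad50EPP+ yeast. Reference: vehicle-treated controls. Screen uses strains with defined genetic alterations in DNA damage repair or cell cycle control.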

[4] = NCI Yeast Anticancer Drug Screen. Data for the mgt1 strain (AID 153); details: S. cerevisiae mgt1 mutant growth inhibition, hits give high values
Procedure, shortened: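 Compounds were applied to mgt1 mutant yeast, and growth was then compared against vehicle-treated control cultures to give percent inhibition.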

[5] = NCI Yeast Anticancer Drug Screen. Data for the rad50 strain (AID 155);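 also: 0% = growth of vehicle-only cultures of the same strain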; details: S. cerevisiae rad50 strain growth inhibition, hits give high values
Procedure, shortened: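 Relative growth inhibition (compound vs vehicle) was measured in yeast with a defined repair-gene alteration.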

[6] = NCI Yeast Anticancer Drug Screen. Data for the mec2-1 strain (AID 157); details: S. cerevisiae mec2-1 strain, hits give high values
Procedure, shortened: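 Compounds were applied to mec2-1 yeast cells. Their growth was then compared with that of vehicle-treated cultures to give growth inhibition.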

[7] = NCI Yeast Anticancer Drug Screen. Data for the rad14 strain (AID 159);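 also: 0% = growth of vehicle-treated control cultures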; details: S. cerevisiae rad14 strain growth inhibition, hits give high values
Procedure, shortened: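 Screen for anticancer potential: a yeast strain altered in DNA damage repair is grown with compound, and reduced growth is quantified against vehicle controls.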

[8] = NCI Yeast Anticancer Drug Screen. Data for the sgs1 mgt1 strain (AID 161);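 also: 0% = growth of cultures given vehicle only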; details: S. cerevisiae sgs1 mgt1 strain, hits give high values
Procedure, shortened: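 Growth of a repair-deficient yeast mutant was monitored after compound treatment and expressed as inhibition relative to vehicle-treated cultures.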

[9] = NCI Yeast Anticancer Drug Screen. Data for the CLN2oe strain (AID 163);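 also: 0% = growth of vehicle-only control cultures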; details: S. cerevisiae CLN2oe strain, hits give high values
Procedure, shortened: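 Cells of an engineered yeast line with disturbed cell-cycle regulation are treated with compound. Inhibition of growth is then calculated relative to the vehicle-treated reference.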

[10] = NCI Yeast Anticancer Drug Screen. Data for the cln2 rad14 strain (AID 165);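 also: 0% = growth equal to vehicle treated cultures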; details: S. cerevisiae cln2 rad14 strain, hits give high values
Procedure, shortened: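 Strain: cln2 rad14 yeast, altered in cell cycle control and DNA damage repair. Read-out: growth inhibition vs vehicle.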

[11] = NCI Yeast Anticancer Drug Screen. Data for the bub3 strain (AID 167); details: S. cerevisiae bub3 mutant strain, hits give high values
Procedure, shortened: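 Screening used yeast with an engineered genetic alteration affecting cell cycle control. Compound-exposed cultures were compared with vehicle cultures, and reduced growth was taken as inhibition.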

[12] = NCI Yeast Anticancer Drug Screen. Data for the wt2 strain (AID 169);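 also: 0% = growth of vehicle-treated yeast cultures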; details: S. cerevisiae wt2 strain growth inhibition, hits give high values
Procedure, shortened: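 Growth of compound-treated yeast is measured and expressed as inhibition relative to vehicle-only controls.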

[13] = NCI Yeast Anticancer Drug Screen. Data for the mlh1 strain (AID 171);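 also: 0% = growth of vehicle-treated control cultures of the same strain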; details: S. cerevisiae mlh1 strain growth inhibition, hits give high values
Procedure, shortened: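 Test agents were incubated with yeast bearing a defined DNA damage repair or cell cycle control alteration; values are growth inhibition normalised to vehicle-treated cultures.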

[14] = NCI Yeast Anticancer Drug Screen. Data for the sgs1 strain (AID 173);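 also: 0% = growth of vehicle-only control cultures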; details: S. cerevisiae sgs1 mutant, hits give high values
Procedure, shortened: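 Strain with an altered DNA repair or cell cycle pathway exposed to compound. Growth then measured. Value = inhibition versus vehicle control.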

[15] = NCI Yeast Anticancer Drug Screen. Data for the mlh1 rad18 strain (AID 175); details: S. cerevisiae mlh1 rad18 strain growth inhibition, hits give high values
Procedure, shortened: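 A repair-deficient yeast strain is exposed to test compound, and growth is scored relative to vehicle-treated controls.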

[16] = NCI Yeast Anticancer Drug Screen. Data for the rad18 strain (AID 177); details: S. cerevisiae rad18 mutant growth inhibition, hits give high values
Procedure, shortened: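 DNA-repair-defective yeast; compound treatment; growth inhibition scored against vehicle.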

[17] = at 5.0 µM (retest, dose inferred, filed as 0.5)
[18] = at 50.0 µM (retest, dose inferred, filed as 5.0)

Nc1ccc(S(=O)(=O)Nc2nc3c(c(=O)[nH]2)CCCC3)cc1
growth inhibition ([1]; at 1.2 µM): 14% | growth inhibition ([1]; at 3.7 µM): 18% | growth inhibition ([1]; at 11.0 µM): 87% (active) | growth inhibition ([1]; at 33.0 µM): 99% (active) | growth inhibition ([1]; at 100.0 µM): 99% (active) | growth inhibition ([2]; at 1.2 µM): 5% | growth inhibition ([2]; at 3.7 µM): 31% | growth inhibition ([2]; at 11.0 µM): 93% (active) | growth inhibition ([2]; at 33.0 µM): 99% (active) | growth inhibition ([2]; at 100.0 µM): 100% (active) | growth inhibition ([3]; at 1.2 µM): 12% | growth inhibition ([3]; at 3.7 µM): 47% | growth inhibition ([3]; at 11.0 µM): 80% (active) | growth inhibition ([3]; at 33.0 µM): 99% (active) | growth inhibition ([3]; at 100.0 µM): 99% (active) | growth inhibition ([4]; at 1.2 µM): 2% | growth inhibition ([4]; at 3.7 µM): 0% | growth inhibition ([4]; at 11.0 µM): 50% | growth inhibition ([4]; at 33.0 µM): 98% (active) | growth inhibition ([4]; at 100.0 µM): 99% (active) | growth inhibition ([5]; at 1.2 µM): 21% | growth inhibition ([5]; at 3.7 µM): 22% | growth inhibition [5, 17]: 31% | growth inhibition ([5]; at 11.0 µM): 93% (active) | growth inhibition ([5]; at 33.0 µM): 99% (active) | growth inhibition [5, 18]: 98% (active) | growth inhibition ([5]; at 50.0 µM): 99.5% (active) | growth inhibition ([5]; at 100.0 µM): 99% (active) | growth inhibition ([6]; at 1.2 µM): 0% | growth inhibition ([6]; at 3.7 µM): 4% | growth inhibition [6, 17]: 28% | growth inhibition ([6]; at 11.0 µM): 48% | growth inhibition ([6]; at 33.0 µM): 99% (active) | growth inhibition [6, 18]: 99% (active) | growth inhibition ([6]; at 50.0 µM): 99.5% (active) | growth inhibition ([6]; at 100.0 µM): 99% (active) | growth inhibition ([7]; at 1.2 µM): 19% | growth inhibition ([7]; at 3.7 µM): 33% | growth inhibition ([7]; at 11.0 µM): 94% (active) | growth inhibition ([7]; at 33.0 µM): 100% (active) | growth inhibition ([7]; at 100.0 µM): 100% (active) | growth inhibition [8, 17]: 44% | growth inhibition [8, 18]: 99% (active) | growth inhibition ([8]; at 50.0 µM): 99.5% (active) | growth inhibition ([9]; at 1.2 µM): 5% | growth inhibition ([9]; at 3.7 µM): 5% | growth inhibition ([9]; at 11.0 µM): 21% | growth inhibition ([9]; at 33.0 µM): 99% (active) | growth inhibition ([9]; at 100.0 µM): 99% (active) | growth inhibition [10, 17]: 8% | growth inhibition [10, 18]: 99% (active) | growth inhibition ([10]; at 50.0 µM): 99.2% (active) | growth inhibition ([11]; at 1.2 µM): 33% | growth inhibition ([11]; at 3.7 µM): 40% | growth inhibition [11, 17]: 14% | growth inhibition ([11]; at 11.0 µM): 92% (active) | growth inhibition ([11]; at 33.0 µM): 99% (active) | growth inhibition [11, 18]: 98% (active) | growth inhibition ([11]; at 50.0 µM): 99.3% (active) | growth inhibition ([11]; at 100.0 µM): 99% (active) | growth inhibition ([12]; at 1.2 µM): 29% | growth inhibition ([12]; at 3.7 µM): 73% (active) | growth inhibition ([12]; at 11.0 µM): 99% (active) | growth inhibition ([12]; at 33.0 µM): 100% (active) | growth inhibition ([12]; at 100.0 µM): 100% (active) | growth inhibition ([13]; at 1.2 µM): 8% | growth inhibition ([13]; at 3.7 µM): 20% | growth inhibition ([13]; at 11.0 µM): 75% (active) | growth inhibition ([13]; at 33.0 µM): 99% (active) | growth inhibition ([13]; at 100.0 µM): 99% (active) | growth inhibition ([14]; at 1.2 µM): 36% | growth inhibition ([14]; at 3.7 µM): 47% | growth inhibition ([14]; at 11.0 µM): 95% (active) | growth inhibition ([14]; at 33.0 µM): 99% (active) | growth inhibition ([14]; at 100.0 µM): 99% (active) | growth inhibition [15, 17]: 84% (active) | growth inhibition [15, 18]: 99% (active) | growth inhibition ([15]; at 50.0 µM): 99.4% (active) | growth inhibition ([16]; at 1.2 µM): 33% | growth inhibition ([16]; at 3.7 µM): 48% | growth inhibition ([16]; at 11.0 µM): 85% (active) | growth inhibition ([16]; at 33.0 µM): 99% (active) | growth inhibition ([16]; at 100.0 µM): 99% (active)
